Reference: the supplement of paper PMC7858590
Several values for one entry are separate records, joined by “and”; a condition that tells them apart may be missing. Equal entries are not always repeated.

system: human monocyte-derived macrophages (polarized); experiment: cell shape (eccentricity) Z-score vs DMSO control; higher = more elongated, M2-like morphology; conditions: 5 µM; 24 h; macrophage state: M1-polarized (IFNg + TNFa), cytokines present during treatment
Method: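 Primary-screen hits were rescreened on polarized hMDMs with the differentiating cytokines (IL-4 + IL-13 or IFNg + TNFa) kept in the medium during treatment with compound at 5 uM for 24 h. The eccentricity Z-score vs DMSO wells is averaged over experiments.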

SMILES | cell shape (Z-score)
Cn1cncc1[C@@](N)(c1ccc(Cl)cc1)c1ccc2c(c1)c(-c1cccc(Cl)c1)cc(=O)n2C | -0.763
CC(C)CNc1ccnc(NCc2csc(-c3ccccc3)n2)n1 | -11.9
C[C@@H](N)[C@H]1CC[C@H](C(=O)Nc2ccncc2)CC1 | 5.7
Clc1ccc(C2(c3ccc(-c4cn[nH]c4)cc3)CCNCC2)cc1 | 24.9
COc1ccc(N(C(=O)c2ccccc2)S(=O)(=O)c2cc(OC)ccc2OC)cc1 | -2.07
C=C1CC[C@@H]2[C@](C)(CO[C@@H]3O[C@H](CO)[C@@H](O)[C@H](O)[C@H]3O)CCC[C@@]2(C)[C@@H]1CCC1=CCOC1=O | -4.62
O=C(c1ccc(/C=C/c2n[nH]c3ccccc23)cc1)N1CCNCC1 | 28.4
O=c1cc(-c2ccc(O)cc2)oc2cc(O)cc(O)c12 | 0.0357
CN(C)CC[C@H](CSc1ccccc1)Nc1ccc(S(=O)(=O)NC(=O)c2ccc(N3CCN(Cc4ccccc4-c4ccc(Cl)cc4)CC3)cc2)cc1[N+](=O)[O-] | 0.862
C=C[C@@]1(C)CC(=O)[C@]2(O)[C@@]3(C)[C@@H](O)CCC(C)(C)[C@@H]3[C@H](O)[C@H](OC(C)=O)[C@@]2(C)O1 | -1.28
Cc1c(C(N)=O)cc([N+](=O)[O-])cc1[N+](=O)[O-] | 3.38
Cc1nn(C)c2nc(NNC(=O)Nc3cc(Cl)nc(Cl)c3)cc(C(C)C)c12 | 7.42
CC(C)(C)c1cc(C(=O)/C=C/c2ccc(C(=O)O)cc2)cc(C(C)(C)C)c1 | -7.58
C=CC(=O)N1CCC[C@@H](n2nc(-c3ccc(Oc4ccccc4)cc3)c3c(N)ncnc32)C1 | 6.69
O=C(O)c1ccc2c(c1)nc(Nc1cccc(Cl)c1)c1ccncc12 | 9.47
COc1ccc(-c2oc3ccccc3c(=O)c2O)cc1OC | -0.838
CC(C)c1ccccc1Cc1cc(C(=O)Nc2ccc(S(=O)(=O)c3ccccc3C(C)(C)C)cc2)c(O)c(O)c1O | -2.24
COc1ccc([C@H]2CNC(=O)C2)cc1OC1CCCC1 | -2.33
N#CC[C@H](C1CCCC1)n1cc(-c2ncnc3[nH]ccc23)cn1 | 1.19
CCN(CC)CCNC(=O)c1c(C)[nH]c(/C=C2\C(=O)Nc3ccc(F)cc32)c1C | 8.79 and 5.25
CCOc1cc2ncc(C#N)c(Nc3ccc(OCc4ccccn4)c(Cl)c3)c2cc1NC(=O)/C=C/CN(C)C | 0.0624
Cc1onc(-c2ccccc2)c1-c1ccc(S(N)(=O)=O)cc1 | 7.67

same assay, conditions: 5 µM; 24 h; macrophage state: M2-polarized (IL-4 + IL-13), cytokines present during treatment

SMILES | cell shape (Z-score)
CC(CCCCC(=O)Nc1ccc(C(F)(F)F)cc1)NCCc1cnc[nH]1 (stereo not given) | -6.34
CC(=O)O[C@H]1C(=O)[C@@]2(C)[C@H]([C@H](OC(=O)c3ccccc3)[C@]3(O)C[C@H](OC(=O)[C@H](O)[C@@H](NC(=O)c4ccccc4)c4ccccc4)C(C)=C1C3(C)C)[C@]1(OC(C)=O)CO[C@@H]1C[C@@H]2O | -14.3 and -18.7
CNCCC(Oc1ccc(C(F)(F)F)cc1)c1ccccc1 (stereo not given) | 7.81
CCCCCCCCc1ccc(CCC(N)(CO)CO)cc1 | -15.5
Cc1cc2cc3c(C)cc(=O)oc3c(C)c2o1 | 1.88
CCC[C@H](NC(=O)/C(C#N)=C/c1cccc(Br)n1)c1ccccc1 | -2.53
O=C(Nc1ccc([N+](=O)[O-])cc1Cl)c1cc(Cl)ccc1O | -8.05
O=C1c2ccccc2C(Cc2ccnc(F)c2)(Cc2ccnc(F)c2)c2ccccc21 | 1.79
O=C(O)CC[C@H]1CC[C@@](c2cc(F)ccc2F)(S(=O)(=O)c2ccc(Cl)cc2)CC1 | 4.15
CCCSc1ccc2[nH]c(NC(=O)OC)nc2c1 | -6.38
Nc1ccccc1NC(=O)c1ccc(CNC(=O)OCc2cccnc2)cc1 | -0.828
O=C(O)Cc1nn(Cc2ccc(Br)cc2F)c(=O)c2ccccc12 | -1.61
N=C(NCCCCCCNC(=N)NC(=N)Nc1ccc(Cl)cc1)NC(=N)Nc1ccc(Cl)cc1 | -10.6 and -7.15
Cc1cc(NS(=O)(=O)c2ccc(N)cc2)no1 | -9.54
CC(=O)Cc1cc(=O)c2c(C)cc(O)c(C3OC(CO)C(O)C(O)C3O)c2o1 (stereo not given) | -1.16
Cc1cc(CC(C)CC(C)(C)C)n(O)c(=O)c1 (stereo not given) | 0.506
O=C1c2c(O)ccc(O)c2C(=O)c2c(NCCNCCO)ccc(NCCNCCO)c21 | -1.14
COc1ccc(C[C@H](N)C(=O)N[C@H]2[C@@H](O)[C@H](n3cnc4c(N(C)C)ncnc43)O[C@@H]2CO)cc1 | -12.5
